Measurements taken from PubChem BioAssay.
Unmarked numbers belong to inactive results. For part of these data: Entries with a potency or affinity are not part of this list. Calls of active or inactive are those of the source. Unless noted, no rule for the calls is given here.

What was measured:
[1] = antimalarial activity against Dd2 strain (AID 2302;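 active = growth inhibition above 50% at the single 2 µM test dose, taken to imply half-maximal potency below 2 µM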;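 also: 0% = DMSO untreated growth and 100% = chloroquine plus artemisinin killed control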); details: P. falciparum Dd2 in RBCs, LDH growth readout, 72 h; at 2 µM; stronger effect = higher value
[2] = HepG2 cytotoxicity, primary screen, cytotoxicity control for P. falciparum antimalarial project, cell-based, ATP luminescence (AID 2303;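 active = inhibition above 50%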;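 also: 0% = DMSO wells and 100% = digitonin-killed cells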); details: HepG2 viability, 24-48 h, at 10 µM, stronger effect = higher value
[3] = molecular target: L-lactate dehydrogenase (Plasmodium falciparum (isolate CDC / Honduras)) (UniProt Q27743); test: PfLDH activity inhibition – cell lysate, 3D7 strain, counter-screen for P. falciparum growth inhibition project (AID 2304);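 also: 0% = vehicle and 100% = reference inhibitor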; details: P. falciparum 3D7 crude extract, LDH APAD/NBT absorbance; at 2 µM; stronger effect = higher value
Chain of L-lactate dehydrogenase (Plasmodium falciparum (isolate CDC / Honduras)) (Q27743 whole entry, looked up): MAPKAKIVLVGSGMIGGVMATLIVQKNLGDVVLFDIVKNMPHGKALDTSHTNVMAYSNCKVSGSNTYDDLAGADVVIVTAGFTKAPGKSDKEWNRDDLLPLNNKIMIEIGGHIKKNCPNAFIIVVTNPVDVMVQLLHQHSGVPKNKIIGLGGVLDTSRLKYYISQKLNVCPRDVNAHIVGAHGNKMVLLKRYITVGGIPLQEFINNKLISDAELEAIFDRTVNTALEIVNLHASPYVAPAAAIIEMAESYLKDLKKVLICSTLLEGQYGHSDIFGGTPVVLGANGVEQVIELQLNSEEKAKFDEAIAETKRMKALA

[4] = inhibition of 3D7 malaria parasite growth – strain 3D7 (AID 2306);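 also: 0% = DMSO wells and 100% = chloroquine plus artemisinin control wells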; details: P. falciparum 3D7 erythrocytic growth, LDH absorbance, 72 h; at 2 µM; stronger effect = higher value
[5] = molecular target: Calcium-dependent protein kinase 1 (Plasmodium falciparum (isolate 3D7)) (UniProt P62344); test: PfCDPK1 kinase inhibitors, biochemical, TCAMS library (AID 1159585; cut-off not given, nearly all actives have IC50 up to about 0.98 µM;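 also: inhibitors leave more ATP so luminescence rises with inhibition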); details: recombinant PfCDPK1, Kinase-Glo ATP depletion luminescence
Chain of Calcium-dependent protein kinase 1 (Plasmodium falciparum (isolate 3D7)) (P62344 whole entry, looked up): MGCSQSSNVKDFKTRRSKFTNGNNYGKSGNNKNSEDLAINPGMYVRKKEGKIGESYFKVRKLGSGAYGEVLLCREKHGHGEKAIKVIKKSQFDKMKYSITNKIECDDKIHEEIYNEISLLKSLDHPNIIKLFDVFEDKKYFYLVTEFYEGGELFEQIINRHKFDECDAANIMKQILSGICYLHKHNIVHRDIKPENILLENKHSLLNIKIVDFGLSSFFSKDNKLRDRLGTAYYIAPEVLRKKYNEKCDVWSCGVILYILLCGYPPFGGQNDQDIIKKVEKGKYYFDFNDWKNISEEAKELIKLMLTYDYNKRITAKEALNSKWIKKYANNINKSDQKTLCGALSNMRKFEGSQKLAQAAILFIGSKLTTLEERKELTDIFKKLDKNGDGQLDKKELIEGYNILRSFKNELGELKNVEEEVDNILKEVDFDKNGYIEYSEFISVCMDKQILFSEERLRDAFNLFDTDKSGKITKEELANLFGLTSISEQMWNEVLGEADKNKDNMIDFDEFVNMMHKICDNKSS

[6] = molecular target: Plasmodium falciparum protein kinase 6 (PK6, PF3D7_1337100) (UniProt Q8IDW1); test: PfPK6 kinase inhibitors, biochemical, TCAMS library (AID 1159586); details: recombinant PfPK6, Kinase-Glo ATP depletion luminescence
Chain of Plasmodium falciparum protein kinase 6 (PK6, PF3D7_1337100) (Q8IDW1 1-305): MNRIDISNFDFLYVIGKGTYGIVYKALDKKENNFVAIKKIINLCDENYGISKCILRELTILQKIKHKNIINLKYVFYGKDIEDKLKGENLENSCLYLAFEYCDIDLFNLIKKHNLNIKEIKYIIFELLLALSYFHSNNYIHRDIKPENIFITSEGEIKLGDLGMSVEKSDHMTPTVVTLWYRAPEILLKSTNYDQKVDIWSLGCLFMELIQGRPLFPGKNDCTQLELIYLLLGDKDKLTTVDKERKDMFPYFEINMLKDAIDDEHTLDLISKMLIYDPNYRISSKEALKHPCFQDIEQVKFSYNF

[7] = molecular target: Protein kinase 7 (PK7), Plasmodium falciparum 3D7 (PF3D7_0213400) (UniProt Q7YTF7); test: inhibition of Plasmodium PK7 catalytic activity – biochemical, TCAMS antimalarial set, Kinase-Glo luminescence (AID 1159587); details: recombinant PfPK7, Kinase-Glo ATP depletion luminescence
Chain of Protein kinase 7 (PK7), Plasmodium falciparum 3D7 (PF3D7_0213400) (Q7YTF7 1-343): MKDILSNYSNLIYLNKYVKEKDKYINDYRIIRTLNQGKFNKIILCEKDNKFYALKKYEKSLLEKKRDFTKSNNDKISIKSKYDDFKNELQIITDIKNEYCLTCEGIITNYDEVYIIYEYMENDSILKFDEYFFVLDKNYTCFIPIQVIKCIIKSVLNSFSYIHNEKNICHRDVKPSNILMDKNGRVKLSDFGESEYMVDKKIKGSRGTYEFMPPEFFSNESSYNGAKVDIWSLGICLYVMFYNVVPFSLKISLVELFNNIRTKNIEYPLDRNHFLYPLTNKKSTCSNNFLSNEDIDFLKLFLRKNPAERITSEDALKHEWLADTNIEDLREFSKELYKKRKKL

[8] = molecular target: Calcium-dependent protein kinase 4 (Plasmodium falciparum (isolate 3D7)) (UniProt Q8IBS5); test: PfCDPK4 kinase inhibitors, biochemical, TCAMS library (AID 1159588; cut-off not given, nearly all actives have IC50 up to about 0.91 µM); details: recombinant PfCDPK4, Kinase-Glo ATP depletion luminescence
Chain of Calcium-dependent protein kinase 4 (Plasmodium falciparum (isolate 3D7)) (Q8IBS5 whole entry, looked up): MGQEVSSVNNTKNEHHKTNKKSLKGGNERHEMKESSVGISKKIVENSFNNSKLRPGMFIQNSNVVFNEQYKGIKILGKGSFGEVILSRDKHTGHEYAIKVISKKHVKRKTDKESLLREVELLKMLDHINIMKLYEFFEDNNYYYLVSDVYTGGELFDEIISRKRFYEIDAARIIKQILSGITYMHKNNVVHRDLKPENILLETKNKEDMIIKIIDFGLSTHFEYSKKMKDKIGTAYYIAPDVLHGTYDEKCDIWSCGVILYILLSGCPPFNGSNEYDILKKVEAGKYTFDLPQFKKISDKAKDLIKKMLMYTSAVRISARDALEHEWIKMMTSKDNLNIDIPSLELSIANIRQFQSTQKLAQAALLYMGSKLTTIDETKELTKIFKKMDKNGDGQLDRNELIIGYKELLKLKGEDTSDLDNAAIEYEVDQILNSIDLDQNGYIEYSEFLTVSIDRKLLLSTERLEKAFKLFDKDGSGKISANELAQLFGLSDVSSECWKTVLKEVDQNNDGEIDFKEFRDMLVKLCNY

SMILES	growth inhibition [1]	inhibition [2]	inhibition [3] [%]	growth inhibition [4]	outcome [5]	outcome [6]	outcome [7]	outcome [8]
CCN(CC1CCN(CC2(O)CCOCC2)CC1)c1cc(C)nc(Nc2ccc(Cl)cc2)n1	99% (active)	34%	-4	101% (active)	inactive	inactive	inactive	inactive
Cc1cc(CNCCCCCCNCc2ccc(-c3ccccc3)cc2)ccc1O	-2%	90% (active)	-3	98% (active)	inactive	inactive	inactive	inactive
CC1(C)N=C(N)N=C(N)N1OCCCOc1cccc2ccccc12	86% (active)	67% (active)	4	95% (active)	inactive	inactive	inactive	inactive
COc1cccc(NC(=O)NCCNc2ccnc(Nc3ccc(F)cc3)n2)c1	1%	18%	4	94% (active)	inactive	inactive	inactive	inactive
Oc1ccc(-c2nc3c4cc(I)ccc4c4ccc(I)cc4c3[nH]2)cc1	51% (active)	-3%	2	98% (active)	inactive	inactive	inactive	inactive
O=C(CNc1ccncc1)c1c[nH]c2ccccc12	62% (active)	31%	-3	90% (active)	inactive	inactive	inactive	inactive
COc1ccc(C=CC(=O)NC(=O)c2ccccc2OC(=O)c2ccccc2)cc1OC	90% (active)	12%	5	87% (active)	inactive	inactive	inactive	inactive
CCCCCN1CCCCC(NS(=O)(=O)c2ccc(C(=O)Nc3ccc(C(F)(F)F)cc3)cc2)C1 (configuration not stated)	-4%	34%	-2	89% (active)	inactive	inactive	inactive	inactive
CCCCc1cc(NCc2ccncc2)nc(Nc2ccc(OC)cc2)n1	22%	11%	0	93% (active)	inactive	inactive	inactive	inactive
CN(C)c1ccc(C=Cc2ccc3ccccc3n2)c(Cl)c1	95% (active)	59% (active)	1	94% (active)	inactive	inactive	inactive	inactive
CC(C)Nc1nc(NC2CCCCC2)nc(N2CCCCCCC2)n1	96% (active)	13%	2	86% (active)	inactive	inactive	inactive	inactive
CCCCN(CCCC)C(=NCCCCCCN=C(/N=C(/N)Nc1ccc(Cl)cc1)N(CCCC)CCCC)/N=C(/N)Nc1ccc(Cl)cc1	72% (active)	-1%	-5	81% (active)	inactive	inactive	inactive	inactive
COc1ccc(CN(C)CCOc2ccc(NC(=O)c3cccc4c(=O)c5cc(SC)ccc5[nH]c34)cc2)cc1OC	98% (active)	67% (active)	1	96% (active)	inactive	inactive	inactive	inactive
CC(C)NCc1ccc(-c2cccc(NC(=O)c3ccc(F)cc3)c2)cc1	7%	28%	6	91% (active)	inactive	inactive	inactive	inactive
CCOc1ccc2c(NN=Cc3cc(OC)c(OC)c(OC)c3)cc(C)nc2c1	99% (active)	18%	-4	101% (active)	inactive	inactive	inactive	inactive
COc1ccc(NC(=O)Nc2ccc(-c3ccc(-c4nc5c(C)cccc5[nH]4)s3)cc2)cc1	96% (active)	74% (active)	3	100% (active)	inactive	inactive	inactive	inactive
O=C(Nc1ccc(OC2CCN(Cc3ccc(F)cc3)CC2)c(Cl)c1)c1ccoc1	90% (active)	-2%	2	89% (active)	inactive	inactive	inactive	inactive
O=S(=O)(Nc1cccc(CCN2CCC(N3CCCCC3)CC2)c1)c1ccc(Oc2ccccc2)cc1	25%	28%	0	100% (active)	inactive	inactive	inactive	inactive
O=C(NCCCCN1CCC(c2ccc3c(c2OCCN2CCCC2=O)CCCC3)CC1)c1ccc(-c2ccc(C(F)(F)F)cc2)cc1	1%	56% (active)	1	88% (active)	inactive	inactive	inactive	inactive
COc1cc2c(cc1S(=O)(=O)c1ccc(NC(=O)Nc3ccc(F)cc3)cc1)CCN(C)CC2	55% (active)	-1%	-5	99% (active)	inactive	inactive	inactive	inactive

SMILES	growth inhibition [1]	inhibition [2]	inhibition [3] [%]	growth inhibition [4]	outcome [5]	outcome [6]	outcome [7]	outcome [8]
CCNc1cc(C(=O)N[C@@H](Cc2ccccc2)[C@H](O)CNC(C)(C)CC(C)(C)C)c(F)c(N2CCCCS2(=O)=O)c1	63% (active)	8%	-1	94% (active)	inactive	inactive	inactive	inactive
C=C1N(C)c2cc([N+](=O)[O-])c(N)cc2C1(C)C	83% (active)	22%	-2	98% (active)	inactive	inactive	inactive	inactive
O=C(c1ccc([N+](=O)[O-])o1)N1CCC(c2cn(Cc3cccc(F)c3)c3ccccc23)CC1	95% (active)	1%	-2	97% (active)	inactive	inactive	inactive	inactive
O=C(/C=C/c1ccc(Cl)c(Cl)c1)NCCCCCN1CCCN(C(=O)Nc2ccc(Br)cc2)CC1	-4%	38%	0	99% (active)	inactive	inactive	inactive	inactive
CCCOc1ccc(-c2nonc2NC(=O)c2cccc(OC)c2)cc1OCCC	100% (active)	18%	0	94% (active)	inactive	inactive	inactive	inactive
O=C1C(c2ccccc2)=C(Nc2cccc([N+](=O)[O-])c2)c2ccccc21	88% (active)	-3%	1	88% (active)	inactive	inactive	inactive	inactive
CCc1cn2c3c(cc(C(=O)N[C@@H](Cc4ccccc4)[C@H](O)CNCCOC)cc13)N(C)S(=O)(=O)CC2	56% (active)	7%	-9	98% (active)	inactive	inactive	inactive	inactive
CC(NC(=O)NC1CCC(CCN2CCCc3ccccc32)CC1)c1cccc2ccccc12 (configuration not stated)	83% (active)	-4%	-1	90% (active)	inactive	inactive	inactive	inactive
CN1CCC(C(=O)Nc2ccc(-c3ccc(-c4nc5ccc(C(F)(F)F)cc5[nH]4)s3)cc2)CC1	95% (active)	53% (active)	4	101% (active)	inactive	inactive	inactive	inactive
COc1cc(F)c2ncc(Cl)c(CCN3CCC(NCc4ccc5c(c4)OCCO5)CC3)c2c1	92% (active)	35%	-7	97% (active)	inactive	inactive	inactive	inactive
CC1CCCN1Cc1ccc(-c2ccc3c(=O)cc(CCc4cccc(F)c4F)n(CC(=O)N(C)Cc4ccc(-c5ccc(C(F)(F)F)cc5)cc4)c3n2)cc1 (configuration not stated)	91% (active)	0%	3	102% (active)	inactive	inactive	inactive	inactive
COc1ccc2nccc([C@@H](O)CN3CCC(NCc4cc5cccnc5[nH]4)CC3)c2n1	0%	7%	-2	90% (active)	inactive	inactive	inactive	inactive
Cc1[nH]c2ccccc2c(=O)c1-c1ccc(Cl)cc1	91% (active)	-1%	2	93% (active)	inactive	inactive	inactive	inactive
COc1cc2nc(N3CCC(CNC(=O)c4ccc(NC(=O)c5ccc(Cl)cc5)cc4)CC3)nc(N)c2cc1OC	100% (active)	98% (active)	0	101% (active)	inactive	inactive	inactive	inactive
CN1CCN(c2nc(NCCNc3ccc([N+](=O)[O-])cc3)c3ccccc3n2)CC1	25%	37%	6	90% (active)	inactive	inactive	inactive	inactive
O=C(c1ccc(Cl)c(Cl)c1)N1CCc2c([nH]c3ccccc23)C1CN1CCCC1 (configuration not stated)	16%	83% (active)	2	94% (active)	inactive	inactive	inactive	inactive
CC(C)CCN1CCCN(Cc2cccc(NC(=O)c3ccc(Cl)c(Cl)c3)c2)CC1	13%	35%	-1	92% (active)	inactive	inactive	inactive	inactive
Nc1nccc2ccc(-c3ccnc(NCc4cccnc4)n3)cc12	95% (active)	11%	-3	101% (active)	inactive	inactive	inactive	inactive
COc1cc2nc(N3CC(C)N(C(=O)Cc4ccc(-c5ccccc5)cc4)C(C)C3)nc(N)c2cc1OC (configuration not stated)	12%	26%	-5	100% (active)	inactive	inactive	inactive	inactive
